Six1-Eya2 inh – inhibitors of human Six1/Eya2 interaction. AlphaScreen GST-Six1/His-Eya2 binding, biochemical; active compounds read low. activity change, % (no concentration beside the values). 360,000 tested, 0.56% active; in the data active means activity change below about -65%; inconclusive means mostly about -30% to -63%; further: on the % scale 0 is the no-effect control and ±100 the full control effect
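Homogeneous AlphaScreen proximity assay pairing GST-Six1 with His-tagged Eya2 (added as 5X mix: 250 nM and 500 nM) in 50 mM Tris pH 8.0, 300 mM NaCl, 1 mM TCEP. Glutathione donor and nickel acceptor beads; 1 h, 37 °C, dark.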
RORgamma inh – ROR gamma (mouse) transcription inhibition; P51450; 310,000 tested, 5.4% active; Potency, µM (series often up to 53.6 µM), for inactives: top-dose activity change, negative = inhibition, most hits filed as inhibitors; Drosophila S2 Gal4-RORgamma UAS-luciferase reporter, 20 h; further: potency means the concentration at half of the fitted maximal effect; on the % scale 0 is the no-effect control and ±100 the full control effect; nearly all actives have a fitted effect of over 60% in size
Target sequence (P51450 whole entry, looked up, the tested form may be a part): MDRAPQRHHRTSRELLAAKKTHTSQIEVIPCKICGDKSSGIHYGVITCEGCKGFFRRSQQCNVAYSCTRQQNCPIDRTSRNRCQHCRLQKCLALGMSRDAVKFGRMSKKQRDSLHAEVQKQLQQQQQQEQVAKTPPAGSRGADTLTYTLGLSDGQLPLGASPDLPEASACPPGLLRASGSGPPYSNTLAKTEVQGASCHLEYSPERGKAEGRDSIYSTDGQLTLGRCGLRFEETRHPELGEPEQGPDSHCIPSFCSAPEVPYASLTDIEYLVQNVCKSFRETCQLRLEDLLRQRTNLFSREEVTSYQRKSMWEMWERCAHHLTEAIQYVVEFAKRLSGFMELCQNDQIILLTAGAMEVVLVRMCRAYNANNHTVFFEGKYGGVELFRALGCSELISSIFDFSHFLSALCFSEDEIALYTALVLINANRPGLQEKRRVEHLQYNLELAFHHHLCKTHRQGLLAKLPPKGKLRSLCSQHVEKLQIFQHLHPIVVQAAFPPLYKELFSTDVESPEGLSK
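Compounds are pin-transferred onto Drosophila Schneider cells expressing a copper-inducible Gal4–ROR gamma transactivation domain fusion. After 1 hr, copper sulfate is added to 700 uM final; luciferase is read 20 hr later.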
p53 reactivation – mutant p53 re-activation in reporter cells. AID 504706. Potency, µM (top dose mostly 92.2 µM), inactives show at the highest dose activity change, positive = activation, hits mostly activators. 320,000 tested, 0.063% active. H1299 p53-A138V BP100-luciferase reporter, luminescence, 24 h; further: potency means the concentration at half of the fitted maximal effect; % of control where 0% means no effect; nearly all actives have a fitted effect of over 45% in size
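H1299 (p53-null), stable ts p53-A138V + BP100-Luc; 1000 cells/well, Opti-MEM/10% FBS; cpd 4 pt, 1:5; 24 h, 37 deg C, 5% CO2; detection reagent 10 min RT; luminescence.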
CtBP-E1A inh – inhibitors of CtBP/E1A interaction | AlphaScreen GST-E1A/His-CtBP binding, 1536-well; active compounds read low | activity change, % (test concentration not listed) | 340,000 tested, 0.49% active; in the data active means activity change below about -65%; inconclusive means mostly about -30% to -63%; further: on the % scale 0 is the no-effect control and ±100 the full control effect
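AlphaScreen with 125 nM GST-E1A and 125 nM His-CtBP (5X stocks) in Tris pH 8.0, 300 mM NaCl, BSA, Tween 20, TCEP. Compounds preincubated 2 h at 37 deg C, then glutathione donor/nickel acceptor beads added for 1 h at 37 deg C in dark.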
VP16 counter – counter-screen for ROR gamma inhibitors: Gal4-VP16 reporter; Drosophila S2 Gal4-VP16 UAS-luciferase, luminescence, 20 h; AID 2546; Potency, µM (series often up to 53.6 µM), for the others: top-dose activity, negative = inhibition, hits mostly inhibitors; 310,000 tested, 3.5% active;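 further: Gal4-VP16 expression switched on by copper sulfate through the metallothionein promoter; potency means the concentration at half of the fitted maximal effect; on the % scale 0 is the no-effect control and ±100 the full control effect; nearly all actives have a fitted effect of over 50% in size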
* marks the source's active call; other numbers are inactive results; ? = inconclusive; / = no result given; [ ] = another dose, or the depositor's remark. Shown are actives, neighbours in structure and some others; about 5.4% of the full set was active somewhere. Unless noted, the call rests on the fitted dose curve; in most records, active means well fitted curve in the direction sought with a large enough effect; inconclusive means small, poorly fitted or top-dose-only effect, or another doubt; inactive means no such curve, though single readings can be large; an effect the other way counts as inactive or inconclusive.

SMILES	Six1-Eya2 inh	RORgamma inh	p53 reactivation	CtBP-E1A inh	VP16 counter
Cn1nc(C(=O)Nc2ccc3c(c2)OCO3)c2ccccc2c1=O	?	2%	6%	-86*	26%
COc1cnc(-c2ccccc2)nc1OC	1	?	-2%	14	0%
O=C(NCCc1ccccn1)c1ccc(OC2CCN(CCc3ccccc3)CC2)cc1	5	-35%	?	-3	-18%
Cc1cc(OC(F)F)ccc1NC(=O)Nc1ccc2c(c1)OCO2	0	-2%	17%	-7	-1%
CSc1ccc(/C=C/c2ccc3cccc(O)c3n2)cc1	0	4.5µM*	2%	8	?
CC(=O)Nc1ccc(NC(=O)CSc2nnc(NC(=O)c3cccc(F)c3)s2)cc1	?	13µM*	12%	-8	?
COc1ccc(/C=C2/C(=O)N(c3nc4ccccc4s3)N=C2CSc2ccc(Cl)cc2)cc1	-19	14µM*	?	-6	13µM*
Cc1nnc(N/N=C/c2cc([N+](=O)[O-])c(N3CCC(C)CC3)cc2N2CCC(C)CC2)n1N	?	16µM*	-14%	?	?
O=C(Nc1nnc(-c2ccc(Cl)cc2)o1)c1cccc(N2C(=O)CCC2=O)c1	-26	3.2µM*	23%	?	2.2µM*
O=S(=O)(Nc1nc2ccccc2nc1Nc1cccc(S(=O)(=O)N2CCCCC2)c1)c1ccccc1	-11	?	-5%	1	13µM*
O=C1NC[C@@H](CCCCN2C[C@H](Cc3ccc(O)cc3)N(Cc3ccccc3)C(=O)C2=O)N(Cc2ccccc2)C1=O	-8	/	/	-3	/
COC(=O)C(CC(=O)c1ccc(Br)cc1)n1nc(C)cc1C (configuration not stated)	8	?	-4%	12	?
Cc1cc(N/C=C/C(=O)c2cccs2)ccc1F	14	-1%	20%	9	0%
CCN(CC)S(=O)(=O)c1ccc(NC(=O)C2c3ccccc3Oc3ccccc32)cc1	-7	-5%	5%	-17	?
N#CC1=C(N)N2C(=C(C#N)C1c1ccccc1)Sc1ccccc12 (configuration not stated)	/	-5%	2%	/	10%
COc1ccc(OCC(=O)NC(=S)NNC(=O)COc2ccc(Br)cc2Cl)cc1	-3	10µM*	-1%	0	3%[10 µM]
CN(CCCn1ccc(NC(=O)OCc2ccccc2)nc1=O)Cc1ccco1	-4	/	/	-9	/
O=C(c1ccccn1)c1conc1C(=O)c1ccc(Br)cc1	8	13µM*	-2%	4	?
CCOc1cc(N2CCOCC2)c(OCC)cc1NC(=O)c1ccccc1C	2	-4%	1%	3	10%
Nc1nnc(N)c2ccccc12	-2	15%	13%	28	-8%
CCOC(=O)CNC(=O)CSc1nc(N)cc(N)n1	18	-19%	-7%	-3	6%
O=C(N/N=C/c1ccc(Br)o1)/C(=C/c1ccc([N+](=O)[O-])cc1)NC(=O)c1ccccc1	-19	10µM*	-3%	8	?
COc1ccc(C(CNC(=O)C(C)Sc2ccccc2)N2CCOCC2)cc1 (configuration not stated)	8	/	/	3	/
CC1=CN2C(=N)/C(=C/c3ccc(C)o3)C(=O)N=C2S1	-8	1.4µM*	81%	-7	10µM*
O=C(O)c1ccc(/C=N/NC(=O)c2cc(-c3cccs3)nc3ccccc23)cc1	?	19%	1%	-26	-9%
SMILES	Six1-Eya2 inh	RORgamma inh	p53 reactivation	CtBP-E1A inh	VP16 counter
Nc1nc(CN2CCN(c3ccccc3)CC2)nc(N2CCCc3ccccc32)n1	-14	-27%	-3%	-12	-12%
Cc1nn2cc(-c3ncc(C(F)(F)F)cc3Cl)cnc2c1Br	4	-29%	16%	/	-2%
Cc1nn(CC(=O)NNC(=S)Nc2ccccc2)c(C)c1[N+](=O)[O-]	-1	8.9µM*	4%	2	13µM*
Cc1cc(C)c2c(CN(C)Cc3ccccc3)cc(=O)oc2c1	13	/	/	15	/
COc1ccc(C(C)=O)cc1CSc1nnc(-c2ccncc2)n1C	0	0%	-3%	-12	-5%
C[C@H](CO)N1C[C@H](C)[C@@H](CN(C)S(=O)(=O)c2ccccc2F)Oc2ncc(Br)cc2C1=O	4	/	/	5	/
CC(C)(C)C(=O)Nc1cccc(-c2nc3ccccc3[nH]2)c1	0	43%	7%	1	4%
Cc1ccc(-n2c(NN)nc3ccccc3c2=O)c(C)c1	1	?	-7%	8	20µM*
Cc1ccc(C(=O)O/N=C(\N)c2ccccn2)cc1C	17	8.9µM*	/	-12	11µM*
CCOc1ccc(-n2cc(-c3ccc(OC)c(OC)c3)[nH]c2=S)cc1	-13	1.3µM*	9%	-17	?
CCC/C=C(\CCC)C(NS(C)(=O)=O)c1ccccc1 (configuration not stated)	/	-4%	/	/	-7%
CCC1Sc2ccc(S(=O)(=O)Nc3ccc(OC)c(OC)c3)cc2NC1=O (configuration not stated)	1	?	-1%	-3	8.9µM*
Cc1cccc2sc(NC(=O)CNS(=O)(=O)c3ccc(Br)s3)nc12	-2	11µM*	-5%	-2	-27%
CCOC(=O)c1c[nH]c(=S)n1C	3	11µM*	-1%	2	-2%
NNC(=O)c1ccc(O)cc1O	-7	1.3µM*	24%	13	3.2µM*
S=C(Nc1ccc(Br)cc1)NC1CCCC1	2	6.3µM*	?	1	10µM*
Fc1ccc(-c2cc3nc4c(c(N5CCOCC5)n3n2)CCCC4)cc1	12	3.2µM*	10%	8	-11%

Screens: PubChem, National Center for Advancing Translational Sciences (NCATS)
